# From PubChem BioAssay
# AmpC inh det: blocks E. coli AmpC beta-lactamase in presence of detergent. P00811. purified AmpC, nitrocefin hydrolysis with detergent. Potency, µM (series often up to 28.7 µM), inactives show at the top dose activity change, negative = inhibition. actives 0.09% (n = 71,000). AID 584; active means well fitted curve in the direction sought with a large enough effect; inconclusive means small, poorly fitted or top-dose-only effect; further: on the % scale 0 is the no-effect control and ±100 the full control effect
# Target sequence (P00811 whole entry, looked up): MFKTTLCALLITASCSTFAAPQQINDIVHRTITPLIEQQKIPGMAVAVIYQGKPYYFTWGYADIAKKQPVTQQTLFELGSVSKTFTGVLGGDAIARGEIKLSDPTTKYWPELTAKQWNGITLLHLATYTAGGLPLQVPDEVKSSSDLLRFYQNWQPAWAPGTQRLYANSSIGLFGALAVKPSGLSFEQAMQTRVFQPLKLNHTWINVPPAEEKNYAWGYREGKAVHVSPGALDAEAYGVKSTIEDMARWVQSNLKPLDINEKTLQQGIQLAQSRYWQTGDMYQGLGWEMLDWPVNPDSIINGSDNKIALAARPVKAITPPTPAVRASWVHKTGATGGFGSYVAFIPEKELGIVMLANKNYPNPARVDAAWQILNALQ
#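 E. coli AmpC (5.3 nM) in 20 mM phosphate pH 7.0 with 0.01% Triton X-100, preincubated 15 min RT with compound; nitrocefin (2 uL of 800 uM stock) hydrolysis followed by 480 nm absorbance every 20 s over 4 min.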
# AmpC nodet inh: AmpC beta-lactamase inhibition, detergent-free assay; Potency, µM (highest dose often 28.7 µM), for inactives: at the highest dose activity change, negative = inhibition; P00811; AmpC nitrocefin hydrolysis, absorbance 480 nm, no detergent; actives 1.8% (n = 71,000); AID 585; further: % of control where 0% means no effect
#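 AmpC in 20 mM phosphate buffer pH 7.0 was preincubated 15 min at room temperature with compounds. Nitrocefin (800 uM stock) was then added and hydrolysis followed at 480 nm every 20 s for 4 min.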
# Prx2 Sm inh: blocks S. mansoni peroxiredoxin 2 enzymatic activity; S. mansoni Prx2 activity coupled to TGR/GSH (TGR is thioredoxin glutathione reductase), NADPH fluorescence loss, qHTS; Potency, µM; actives 0.07% (n = 65,000)
#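 qHTS, coupled TGR/Prx2 format; 15 min compound preincubation at RT; reaction started with H2O2 (2.5 mM aliquot); kinetic NADPH fluorescence decrease, ex 365/em 450 nm.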
# LT uptake inh: blocks cellular internalization of anthrax lethal toxin; Potency, µM (doses to about 40 µM), inactives show at the highest dose activity change, negative = inhibition, usual class: inhibitors; actives 0.67% (n = 70,000); Cells, anthrax lethal toxin internalization, FRET ratio (460/530); AID 912; further: on the % scale 0 is the no-effect control and ±100 the full control effect; nearly all actives have a fitted effect of over 50% in size
# Numbers without * were called inactive; ? = inconclusive; . = no result shown; + = active, no number; [ ] = remark or other dose. An excerpt weighted towards active compounds, which were near 2.6% of everything screened. Unless noted, the call rests on the fitted dose curve. Potency means the concentration at half of the fitted maximal effect.
SMILES,AmpC inh det,AmpC nodet inh,Prx2 Sm inh,LT uptake inh
CCN(CC)CC[n+]1ccc2c(C)c3[nH]c4ccccc4c3c(C)c2c1,-2%[5.75 µM],-10%[5.75 µM],>57,4µM*
CC(=O)c1ccc(NC(=O)c2cc(CC(C)C)on2)cc1,11%,4µM*[single pt active],>57,-16%
O=[As](O)(O)c1ccc(Cc2ccc([As](=O)(O)O)cc2)cc1,-2%[5.75 µM],12%[5.75 µM],0.17*,?
Cc1oc(C)c2c(=O)ccc3c(c12)OC(N)=C(C#N)C3c1ccccc1 (stereo not given),-4%,-17%,>57,-24%
Cc1ccc(CNc2ccc(N3CCOCC3)cc2)s1,-5%,39%,>57,-12%
Oc1ccc(Cc2nccc3cc(O)c(O)cc23)cc1O,-2%[5.75 µM],-10%[5.75 µM],>57,-17%[8 µM]
CC1CCN(CCCNC(=O)c2cc3c(=O)n(C)c4ccccc4c3n2C)CC1,12%,20%,>57,6.3µM*
O=S(=O)(c1ccc2c(c1)OCCO2)N1CCC(c2nc3ccc(Cl)cc3[nH]2)CC1,0%,-24%,>57,13µM*
CC1=C(C(=O)OC(C)C)C(c2cccnc2)n2ncnc2N1 (stereo not given),8%,4µM*[single pt active],>57,26%
Cc1cc(C)cc(N(CC(=O)N2CCN(c3ccccc3)CC2)S(=O)(=O)c2c(C)noc2C)c1,15%,108%,>57,?
O=C(NCc1cccnc1)C1c2ccccc2C(=O)N1C1CCCC1 (stereo not given),14%,4µM*[single pt active],>57,-5%
N#CCSc1nc2ccccc2c(=O)n1CCC(=O)NCCc1ccccc1,-3%,16µM*[single pt active],>57,1%
O=C(O)CBr,13%,1%,.,?
O=c1c(CCc2ccccc2)nc2cnc(N3CCNCC3)nc2n1CCc1ccccc1,-3%,79%,>57,?
COc1ccc(N(CC(=O)N2CC=C(c3ccccc3)CC2)S(=O)(=O)c2c(C)noc2C)cc1,13%,4µM*[single pt active],>57,?
N#C/C(=C\c1c[nH]c2ccccc12)C(=O)c1ccc(O)c(O)c1,-4%,-13%,>57,-3%
Cc1ccc(Cn2ccc(NC(=O)c3cc(-c4ccc5c(c4)OCO5)on3)n2)cc1,-3%,10µM*,>57,1%
CN(C)c1cc(NC(=O)CN2CCOCC2)c2ccccc2n1,12%,4µM*[single pt active],>57,-20%
COC(=O)CN1C(=O)COc2ccc(Cl)cc21,17%,4µM*[single pt active],>57,3%
Cc1ccnc(N2C(=O)c3ccccc3C2Nc2cccc(C)c2C)c1 (stereo not given),10%,13%,>57,-5%
O=C(Nc1ccc(N2C(=O)C3C4C=CC(C4)C3C2=O)cc1)Nc1nncs1 (stereo not given),5%,4µM*[single pt active],>57,-20%
Cc1ccnc(SCC(=O)Nc2oc(-c3ccccc3)c(-c3ccccc3)c2C#N)n1,-2%,?,>57,?
Cc1nn(-c2nc3ccccc3s2)c(C)c1Oc1ccccc1O,-5%,-24%,>57,10µM*
Cc1cc(C)c2c(SCc3ccc(Cl)cc3Cl)nc(N)nc2n1,-2%[5.75 µM],25%[5.75 µM],>57,-13%[8 µM]
CC1CC(C)CN(S(=O)(=O)c2ccc(NC(=O)C3COc4ccccc4O3)cc2)C1 (stereo not given),7%,16µM*[single pt active],>57,?
SMILES,AmpC inh det,AmpC nodet inh,Prx2 Sm inh,LT uptake inh
c1ccc2c(-c3nnc4n3CCCCC4)c[nH]c2c1,0%,-1%,>57,?
COc1cccc2c1[C@H](CO)N1[C@H](C#N)[C@@H]3C[C@H](C(=O)O)[C@@H]([C@@H]1C2)N3C,-5%[5.75 µM],-3%[5.75 µM],>57,-11%[8 µM]
O=C(NCc1ccccc1)c1noc2c1CCCC2,-3%,3%,>57,2%
Clc1ccc(Nc2ncnc3c2cnn3-c2ccccc2)cc1,6%,-4%,>57,10µM*
Cc1cc(C)n(CCc2nc(-c3cc4ccccc4o3)cs2)n1,-3%,101%,>57,25µM*
c1ccc(CCCN2CCN(CCOC(c3ccccc3)c3ccccc3)CC2)cc1,0%,70%,>57,25µM*
COc1ccc(N2CSC3=C(C#N)C(c4cc(OC)ccc4OC)CC(=O)N3C2)c(OC)c1 (stereo not given),1%,41%,>57,?
Fc1ccc(OCc2nc(-c3ccc(Br)o3)no2)c(F)c1,10%,2.5µM*[single pt active],>57,?
NC(N)=N/N=C(\c1ccc(Cl)cc1)C1CC1,0%[5.75 µM],-2%[5.75 µM],>57,?
O=[N+]([O-])c1cc(C(F)(F)F)cc([N+](=O)[O-])c1Cl,13%,-3%,.,0%
CCN(CC)COC(=S)S,-3%[5.75 µM],2%[5.75 µM],>57,11%[8 µM]
Cc1ccc(C(=O)CC(C(=O)O)n2cccn2)cc1 (stereo not given),0%,-6%,>57,8%
CC1(C)S[C@@H]2[C@H](NC(=O)C3(N)CCCCC3)C(=O)N2[C@@H]1C(=O)O,0.01µM*,0.01µM*,>57,-27%[8 µM]
O=C(Oc1ccc2c3c(c(=O)oc2c1)CCCC3)c1ccco1,6%,2%,55*,?
Cc1ccccc1-c1noc(-c2ccc(O)cc2)n1,-3%,-7%,.,10µM*
COc1ccc2[nH]cc(CCNc3ccnc(-c4ccc(N(C)C)cc4)n3)c2c1,-4%,-6%,>57,7.9µM*
CCN1CCN(Cc2ccc(NC(=O)Nc3ccccc3Cl)cc2)CC1,15%,4µM*[single pt active],>57,-18%
CCn1c2ccccc2c2nnc(SCC(=O)Nc3cc(C)on3)nc21,-2%,-10%,>57,5%
O=C(Cn1c(-c2ccccc2)noc1=O)Nc1ccc(S(=O)(=O)N2CCOCC2)cc1,-8%,19%,>57,-5%
Cc1c(O)ccc(C(=O)COc2ccccc2F)c1O,6%,-9%,>57,10µM*
CCN(CC)C(=O)N[C@@H]1C=C2c3cccc4[nH]cc(c34)C[C@@H]2N(C)C1,-2%,15%,>57,-15%
O=S(=O)(c1ccccc1)N1CCC2(CCN(c3cccc(-c4ccccc4)c3)CC2)CC1,21%,10%,>57,?
Cc1cccc(NC(=O)CN2C(=O)COc3ccc(Cl)cc32)c1,24%,-20%,>57,?
O=C(c1csnn1)N1CCC2(CC1)CN(c1ccccn1)C2,22%,121%,>11,12%
Cn1c(=O)c(=O)n(C)c2cc(S(=O)(=O)N3CCOCC3)ccc21,-2%,-16%,>57,-7%
CCOC(=O)N/N=C1/C[C@@H](O)[C@@H](O)[C@@H]2[C@H]3C(=O)N(c4ccc(F)cc4F)C(=O)[C@@H]3CC[C@H]12,.,.,.,-6%[1.6 µM]
